Results filed as inconclusive are left out. A call without a number means that no potency is given here. The source made the active and inactive calls. Unless noted, the call rests on the fitted dose curve; in most records, active means well fitted curve in the direction sought with a large enough effect; inconclusive means small, poorly fitted or top-dose-only effect, or another doubt; inactive means no such curve, though single readings can be large; an effect the other way counts as inactive or inconclusive.
Columns and labels:
[1] = biological target: Ubiquitin carboxyl-terminal hydrolase 1 (Homo sapiens) (UniProt O94782); experiment: Inhibitors of USP1/UAF1: Pilot qHTS (AID 504865);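 further: rhodamine fluorescence freed from ubiquitin-rhodamine substrate followed over time; top concentration of the series differs between compounds; nearly all actives have a fitted effect of over 35% in size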
In short: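 Enzyme-free wells gave the negative control, while test wells held 1nM USP1/UAF1 preincubated with compound for 15 min at room temperature. Ub-Rho at 150nM final started the reaction, and fluorescence at 480/540 nm was recorded kinetically.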

[2] = S16 Schwann cell PMP22 intronic element firefly luciferase assay (AID 624032); further: nearly all actives have a fitted effect of over 30% in size; further: potency means the concentration at half of the fitted maximal effect
In short: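 Rat S16 Schwann cells stably carrying firefly luciferase driven by a PMP22 intronic element, in 10% FBS, treated 24 h at 37 C. ONE-Glo luminescence normalized to PTC124 control and DMSO (0%); curves classed by r2, magnitude and activity.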

[3] = S16 Schwann cell PMP22 intronic element beta-lactamase assay (AID 624044; calls by dose curve; further: nearly all actives have a fitted effect of over 15% in size; further: potency means the concentration at half of the fitted maximal effect); settings: S16 rat Schwann cells, PMP22 element beta-lactamase FRET, 24 h; ratio activity, negative = inhibition: at 38.3 µM (top of the series)
In short: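 Rat S16 Schwann cells with beta-Lac driven by a PMP22 intronic element, compound-treated 24 h at 37 °C. LiveBLAzer FRET B/G read: 460 nm normalized to potassium clavulanate vs DMSO; 535 nm FRET as viability; concentration-effect curves classified.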

DIV17 = experiment: qHTS profiling for inhibitors of Plasmodium falciparum proliferation (AID 504749); further: nearly all actives have a fitted effect of over 60% in size; further: potency means the concentration at half of the fitted maximal effect; settings: P. falciparum in erythrocytes, SYBR Green DNA, 72 h; series mostly up to 28.7 µM
In short: (§1)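 Readout was DNA-dye fluorescence from lysed cultures, ex 485/em 535 nm. Parasitized red cells had grown 72 h with compound; data scaled between 0.29 uM artemisinin and DMSO wells and corrected using vehicle-only plates.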

W2 = experiment: as above; settings: P. falciparum in erythrocytes, SYBR Green DNA, 72 h; series mostly up to 28.7 µM
In short: as §1

[4] = S16 Schwann cell viability assay (CellTiter-Glo assay) (AID 624031);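 further: cellular ATP luminescence as a viability measure; nearly all actives have a fitted effect of over 70% in size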
In short: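 Native S16 rat Schwann cells, 500-750 cells/well in DMEM with 10% FBS, dosed with compound after overnight culture and incubated 24h at 37 degree Celsius/5% CO2. Viability by CellTiter-Glo luminescence; % activity normalized to no-cell wells and DMSO-treated cells.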

[5] = biological target: Cytochrome P450 3A4 (Homo sapiens) (UniProt P08684); experiment: qHTS Assay for Inhibitors and Substrates of Cytochrome P450 3A4 (AID 884); further: nearly all actives have a fitted effect of over 50% in size; further: potency means the concentration at half of the fitted maximal effect
In short: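 20 nM human CYP3A4 with 25 uM Luciferin-PPXE (at KM) in 200 mM KPO4, preincubated 10 min with compound; NADPH regeneration started a 60 min RT reaction. Luciferin detected by luminescence, normalized to 57 uM ketoconazole as full inhibition.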

[6] = Confirmation and Secondary Assay for Modulators of Hemoglobin Beta Chain Splicing at IVS2 654 locus (AID 910);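 further: HeLa cells stably carrying EGFP split by mutant beta-globin IVS2-654 intron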
In short: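 HeLa cells stably expressing EGFP interrupted by β-globin IVS2-654 intron, seeded overnight in Opti-MEM/2% FCS, then treated 2 days at 37 °C. Restored splicing read as total peak GFP intensity per well by laser scanning cytometry (488 nm excitation, 500–520 nm emission); 500 nM antisense PNA as control.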

[7] = Confirmation and Secondary Assay for Modulators of Hemoglobin Beta Chain Splicing at IVS2 705 locus (AID 930);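 further: HeLa cells stably expressing the EGFP-705 splicing reporter; GFP fluorescence per well restored by corrected splicing of the IVS2-705 intron in EGFP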
In short: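 HeLa cells stably carrying EGFP interrupted by mutant beta-globin intron 2 (IVS2-705) treated 2 days at 37C with compound; 500 nM antisense PNA as control. Correct splicing read as total peak GFP intensity per well by laser-scanning cytometry.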

[8] = biological target: Cytochrome P450 3A4 (Homo sapiens) (UniProt P08684); experiment: qHTS Assay for Activators of Cytochrome P450 3A4 (AID 885); further: nearly all actives have a fitted effect of over 65% in size
In short: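 Quantitative HTS format: compounds preincubated with 20nM human CYP3A4 and Luciferin-PPXE substrate at KM, reaction started by NADPH regeneration, stopped after 60 min, luciferase luminescence read 20 min later.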

Sequence of Ubiquitin carboxyl-terminal hydrolase 1 (Homo sapiens) (O94782 whole entry, looked up): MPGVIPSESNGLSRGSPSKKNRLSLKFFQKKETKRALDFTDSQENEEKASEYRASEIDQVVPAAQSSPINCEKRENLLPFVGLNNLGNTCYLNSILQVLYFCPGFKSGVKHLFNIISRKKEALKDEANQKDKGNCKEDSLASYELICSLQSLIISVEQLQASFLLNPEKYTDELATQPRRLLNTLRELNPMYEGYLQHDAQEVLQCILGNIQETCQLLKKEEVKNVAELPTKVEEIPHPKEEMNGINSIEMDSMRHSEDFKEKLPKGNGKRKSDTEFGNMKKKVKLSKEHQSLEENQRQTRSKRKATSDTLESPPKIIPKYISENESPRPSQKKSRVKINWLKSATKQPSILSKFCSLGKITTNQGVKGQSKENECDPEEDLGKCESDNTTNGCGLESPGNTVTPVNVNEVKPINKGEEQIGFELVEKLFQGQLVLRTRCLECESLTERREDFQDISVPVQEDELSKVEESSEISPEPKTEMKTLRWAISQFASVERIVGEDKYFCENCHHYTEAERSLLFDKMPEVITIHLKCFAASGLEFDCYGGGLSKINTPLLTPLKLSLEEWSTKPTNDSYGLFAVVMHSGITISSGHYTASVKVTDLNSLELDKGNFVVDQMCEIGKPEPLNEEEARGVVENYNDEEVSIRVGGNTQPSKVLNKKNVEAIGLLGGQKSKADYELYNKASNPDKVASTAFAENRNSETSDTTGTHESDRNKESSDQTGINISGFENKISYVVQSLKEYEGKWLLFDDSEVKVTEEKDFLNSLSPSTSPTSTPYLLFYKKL
Sequence of Cytochrome P450 3A4 (Homo sapiens) (P08684 whole entry, looked up): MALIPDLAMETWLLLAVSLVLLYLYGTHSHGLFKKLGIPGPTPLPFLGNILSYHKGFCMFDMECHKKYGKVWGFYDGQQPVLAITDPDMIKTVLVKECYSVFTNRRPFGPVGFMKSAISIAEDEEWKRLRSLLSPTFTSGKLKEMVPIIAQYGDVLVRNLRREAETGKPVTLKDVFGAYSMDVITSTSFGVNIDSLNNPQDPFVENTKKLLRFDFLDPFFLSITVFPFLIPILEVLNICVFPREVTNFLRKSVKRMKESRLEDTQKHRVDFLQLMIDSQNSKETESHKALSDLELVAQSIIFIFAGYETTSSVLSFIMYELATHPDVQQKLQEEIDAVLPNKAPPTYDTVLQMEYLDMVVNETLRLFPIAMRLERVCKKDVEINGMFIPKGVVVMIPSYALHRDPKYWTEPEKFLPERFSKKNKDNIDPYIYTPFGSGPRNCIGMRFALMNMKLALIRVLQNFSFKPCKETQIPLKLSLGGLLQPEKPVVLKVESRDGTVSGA

## CN[C@H](C)CCC=C(C)C
[1]
  Potency: inactive
[2]
  Potency: inactive
[3]
  Potency: inactive
DIV17
  Potency: 190 nM (active)
W2
  Potency: 47.8 nM (active)

## NC(=O)C1CC2(NC(=O)NC2=O)c2cc(F)ccc2O1 (configuration not stated)
[1]
  Potency: inactive
[4]
  Potency: inactive
[2]
  Potency: inactive
DIV17
  Potency: inactive
W2
  Potency: inactive

## CCCCC(=O)O[C@]1(C(=O)CO)CCC2C3CCC4=CC(=O)CCC4(C)C3C(O)CC21C (some centres not stated)
[4]
  Potency: inactive
[2]
  Potency: inactive
[3]
  ratio activity, negative = inhibition: -11.9% (active)
DIV17
  Potency: inactive

## CC1(C)CC1C(=O)N/C(=C/CCCCSCC(N)C(=O)O)C(=O)O (configuration not stated)
[1]
  Potency: inactive
[4]
  Potency: inactive
[2]
  Potency: inactive
DIV17
  Potency: inactive
W2
  Potency: inactive

## NC(=O)OC[C@@H]1[C@H](NC(=O)/C(=N/OCC(=O)O)c2csc(N)n2)C(=O)N1S(=O)(=O)O
[1]
  Potency: inactive
[2]
  Potency: inactive
[3]
  Potency: inactive

## CC1(C(=O)O)CCC2(C)CCC3(C)C(=CC(=O)C4C5(C)CCC(O)C(C)(C)C5CCC43C)C2C1 (configuration not stated)
[4]
  Potency: inactive
[2]
  Potency: inactive
[3]
  Potency: inactive
W2
  Potency: inactive

## CCC(=O)O[C@]1(C(=O)CCl)[C@@H](C)CC2C3C[C@H](F)C4=CC(=O)C=CC4(C)[C@@]3(F)C(O)CC21C (some centres not stated)
[3]
  Potency: inactive
DIV17
  Potency: 4260 nM (active)
W2
  Potency: 6010 nM (active)

## C/C(=C(/CCO)SS/C(CCO)=C(\C)N(C=O)Cc1cnc(C)nc1N)N(C=O)Cc1cnc(C)nc1N
[1]
  Potency: inactive
[2]
  Potency: inactive
[3]
  Potency: inactive
DIV17
  Potency: inactive
W2
  Potency: inactive

## CC1(Cn2ccnn2)[C@H](C(=O)O)N2C(=O)C[C@H]2S1(=O)=O (some centres not stated)
[1]
  Potency: inactive
[4]
  Potency: inactive
[2]
  Potency: inactive
DIV17
  Potency: inactive
W2
  Potency: inactive

## CC1C(=O)C(=O)C=CN1C (configuration not stated)
[1]
  Potency: inactive
[4]
  Potency: inactive
[2]
  Potency: inactive
DIV17
  Potency: inactive
W2
  Potency: inactive

## CC(CCC(=O)O)C1CCC2C3C(=O)C[C@@H]4CC(=O)CC[C@@]4(C)C3CC(=O)[C@]12C (some centres not stated)
[5]
  Potency: inactive
[6]
  Potency: inactive
[7]
  Potency: inactive
[1]
  Potency: inactive
[4]
  Potency: inactive
[2]
  Potency: inactive
[3]
  Potency: inactive

## CC(=O)OC1C([N+]2(C)CCCCC2)C[C@H]2C3CC[C@H]4C[C@H](OC(C)=O)C([N+]5(C)CCCCC5)CC4(C)C3CCC12C (some centres not stated)
[4]
  Potency: inactive
[2]
  Potency: inactive
[3]
  Potency: inactive

## C=C1NC(=O)c2cc(CN(C)c3ccc(C(=O)N[C@@H](CCC(=O)O)C(=O)O)s3)ccc2N1
[1]
  Potency: inactive
[4]
  Potency: inactive
[2]
  Potency: 5.7 nM (active)
[3]
  Potency: 7.9 nM (active)
DIV17
  Potency: inactive
W2
  Potency: 13500 nM (active)

## OCC(CO)NC1C[C@](O)(CO)[C@@H](O)[C@H](O)[C@H]1O (some centres not stated)
[1]
  Potency: inactive
[4]
  Potency: inactive
[2]
  Potency: inactive
[3]
  Potency: inactive
DIV17
  Potency: inactive
W2
  Potency: inactive

## CC(CN1CC(=O)NC(=O)C1)N1CC(=O)NC(=O)C1 (configuration not stated)
[1]
  Potency: inactive
[2]
  Potency: 18100 nM (active)
[3]
  Potency: inactive
DIV17
  Potency: inactive
W2
  Potency: inactive

## Cc1onc(-c2c(F)cccc2Cl)c1C(=O)NC1C(=O)N2C1SC(C)(C)C2C(=O)O (configuration not stated)
[1]
  Potency: inactive
[2]
  Potency: inactive
DIV17
  Potency: inactive
W2
  Potency: inactive

## CCCC(=O)Nc1c(I)cc(I)c(C[C@H](CC)C(=O)O)c1I
[1]
  Potency: inactive
[4]
  Potency: inactive
[2]
  Potency: inactive
[3]
  Potency: inactive
DIV17
  Potency: inactive

## CCC(C(=O)C(C)C(O)C(C)CCc1ccc(C)c(O)c1C(=O)O)C1OC(CC)(C2CC[C@@](O)(CC)C(C)O2)CC1C (some centres not stated)
[5]
  Potency: 20000 nM (active)
[6]
  Potency: inactive
[7]
  Potency: inactive
[2]
  Potency: 1810 nM (active)
[3]
  Potency: 6300 nM (active)
DIV17
  Potency: 849 nM (active)
W2
  Potency: 675 nM (active)

## C[S+](C)CC[C@H](N)C(=O)O
[1]
  Potency: inactive
[2]
  Potency: inactive
[3]
  Potency: inactive
W2
  Potency: inactive

## CCCCCOC(=O)Nc1nc(=O)n(C2O[C@H](C)[C@@H](O)[C@@H]2O)cc1F (some centres not stated)
[1]
  Potency: inactive
[4]
  Potency: inactive
[2]
  Potency: inactive
[3]
  Potency: inactive
DIV17
  Potency: inactive

## C[C@@H](O)[C@@H]1C(=O)N2C(C(=O)O)=C([C@H]3CCCO3)S[C@H]12
[1]
  Potency: inactive
[4]
  Potency: inactive
[2]
  Potency: inactive
DIV17
  Potency: inactive
W2
  Potency: inactive

## C[C@@H]1CCN(C(=O)[C@H](CCCNC(=N)N)NS(=O)(=O)c2cccc3c2NC[C@H](C)C3)[C@@H](C(=O)O)C1
[1]
  Potency: inactive
[4]
  Potency: inactive
[2]
  Potency: inactive
DIV17
  Potency: inactive

## Cc1ccccc1N1C(=O)c2cc(N)ccc2N/C1=C\F
[1]
  Potency: inactive
[2]
  Potency: inactive

## COC1CC2CCC(C)[C@](O)(O2)C(=O)C(=O)N2CCCCC2C(=O)OC(C(C)CC2CCC(O)C(OC)C2)CC(=O)C(C)/C=C(/C)C(O)C(OC)C(=O)C(C)CC(C)C=CC=C/C=C\1C (some centres not stated)
[3]
  Potency: inactive
DIV17
  Potency: 1690 nM (active)
W2
  Potency: 675 nM (active)

## CO/N=C(/C(=O)N[C@@H]1C(=O)N2C(C(=O)O)=C(CSc3nnnn3C)CS[C@H]12)c1csc(N)n1
[1]
  Potency: inactive
[4]
  Potency: inactive
[2]
  Potency: inactive
DIV17
  Potency: inactive
W2
  Potency: inactive

## COc1ccc(S(=O)(=O)N2c3ccc(Cl)cc3[C@](O)(c3ccccc3Cl)[C@@H]2C(=O)N2CCC[C@H]2C(N)=O)cc1OC
[8]
  Potency: inactive
[1]
  Potency: inactive

## CC1CN(c2c(F)c(N)c3c(=O)c(C(=O)O)cn(C4CC4)c3c2F)CC(C)N1 (configuration not stated)
[1]
  Potency: inactive
[4]
  Potency: inactive
[2]
  Potency: inactive
DIV17
  Potency: inactive
W2
  Potency: inactive

From PubChem BioAssay (NCATS)
